We go through 38 compounds from PubChem BioAssay.

Activity calls are given as the source filed them.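 Rule for the calls: active = inhibition at or above 50% relative to wild type and mutant plate controls; inactive = inhibition below 50%.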

In general, inhibition refers to the drop in the measured response relative to a control, in per cent.

The nature of the assay: loss of swimming-algae plug formation – whole organism, Chlamydomonas reinhardtii, WT vs cilia-less mutant, absorbance, 96-well, primary screen (AID 463189).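 Note: 0% = wild type cc124 cells in DMSO and 100% = ciliumless bld1 mutant cells.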 The note with it: Chlamydomonas reinhardtii gravitaxis, OD600 absorbance, 2 days; at 10 µM; stronger effect = higher value.
As for `C[N+]1(C)CCOC(O)(c2ccc(-c3ccc(C4(O)C[N+](C)(C)CCO4)cc3)cc2)C1` (stereo not drawn), the inhibition is 1.34% (inactive).

For the compound `C[C@H](Cc1ccc2c(c1)OC(C(=O)O)(C(=O)O)O2)NC[C@H](O)c1cccc(Cl)c1`, the inhibition was 1.22% (inactive).

Turning to `NC(C(=O)O)c1cc(=O)[nH]o1` (stereo not drawn), the inhibition was 6.42% (inactive).

As to `C[C@@H]1O[C@H](C[N+](C)(C)C)C[C@H]1O`, the inhibition was 3.38% (inactive).

In the case of `CC(=O)[C@H]1CCC2C3CC[C@H]4C[C@H](O)CC[C@]4(C)C3CC[C@@]21C` (stereo partly drawn), the inhibition is 0.863% (inactive).

Take `O=C(O)c1nn(Cc2ccc(Cl)cc2Cl)c2ccccc12`: the inhibition was -0.768% (inactive).

Regarding `C[C@H](N)CN1CCc2ccc(Br)cc21`, the inhibition was -3.37% (inactive).

As for `S=C(NC1CCCCC1)N1CCC(c2cnc[nH]2)CC1`, the inhibition was 12.6% (inactive).

Consider `Oc1ccc2c3c1O[C@H]1c4[nH]c5c(c4C[C@@]4(O)[C@@H](C2)N(CC2CC2)CC[C@]314)C[C@@]1(O)[C@H]2Cc3ccc(O)c4c3[C@@]1(CCN2CC1CC1)[C@H]5O4`, for which the inhibition is -0.992% (inactive).

With `C[C@]12Cc3cn4c(nc3C=C1CCC1C2CC[C@@]2(C)[C@H]1CC[C@@]2(O)C#N)nc1ccccc14` (stereo partly drawn), the inhibition was 72.1% (active).

Take `CCC1(c2ccc(N)cc2)CCC(=O)NC1=O` (stereo not drawn): the inhibition is -0.133% (inactive).

Take `O=P(O)(O)C(Cl)(Cl)P(=O)(O)O`: the inhibition was 8.57% (inactive).

As for `N#CC(C#N)=Cc1ccc([N+](=O)[O-])c(O)c1`, the inhibition is 2.16% (inactive).

Turning to `CN1C2CCC1CC(OC(=O)c1cc(Cl)cc(Cl)c1)C2` (stereo not drawn), the inhibition was 116% (active).

In the case of `NC(N)=NOCC[C@H](N)C(=O)O`, the inhibition is -0.094% (inactive).

Consider `CC(N)c1cccc(Cl)c1Cl` (stereo not drawn), for which the inhibition was -4.86% (inactive).

As to `Fc1ccc(C(OCCN2CCN(CCCc3ccccc3)CC2)c2ccc(F)cc2)cc1`, the inhibition was 12.7% (inactive).

`C=CCN1CC[C@]23c4c5ccc(O)c4O[C@H]2/C(=N/NC(=O)c2ccccc2)CC[C@@]3(O)[C@H]1C5`: the inhibition was 2.64% (inactive).

Consider `COC(=O)c1cc2c(cn1)[nH]c1ccccc12`, for which the inhibition was 2.96% (inactive).

On to `COc1ccc2c(c1O)-c1cccc3c1[C@@H](C2)N(C)CC3`, for which the inhibition is 6.42% (inactive).

Take `COc1ccc(CNC(=O)/C=C/c2ccc3[nH]cc(CCN(C)C)c3c2)cc1`: the inhibition was -7.85% (inactive).

Take `CC(=O)NBr`: the inhibition is 10% (inactive).

With `Cc1o[nH]c(=O)c1CC(N)C(=O)O` (stereo not drawn), the inhibition was 5.41% (inactive).

As to `C#CCN[C@H](C)Cc1ccccc1`, the inhibition is 20.4% (inactive).

Take `COc1ccc2c(c1)[C@@]13CCCC[C@H]1[C@@H](C2)NCC3`: the inhibition was 4.9% (inactive).

Regarding `CCCCCCC(C)(C)c1ccc([C@@H]2C[C@H](O)CC[C@H]2CCCO)c(O)c1`, the inhibition is -3.04% (inactive).

`CC1(C(=O)O)C2CCC(O2)C1(C)C(=O)O` (stereo not drawn): the inhibition is -0.9% (inactive).

In the case of `NCCc1ccc(S(=O)(=O)F)cc1`, the inhibition is 0.651% (inactive).

For the compound `O=P1(N(CCCl)CCCl)NCCCO1` (stereo not drawn), the inhibition was -0.869% (inactive).

Take `NC1CCc2cc(O)c(O)cc2C1` (stereo not drawn): the inhibition is -5.92% (inactive).

For `CC(C)CC(NP(=O)(O)O[C@@H]1O[C@@H](C)[C@H](O)[C@@H](O)[C@H]1O)C(=O)NC(Cc1c[nH]c2ccccc12)C(=O)O` (stereo partly drawn), the inhibition is 5.76% (inactive).

Consider `C/C=C(/C)C(=O)O[C@H]1C(C)=C2[C@H]([C@@H]1OC(=O)CCCCCCC)[C@@](C)(OC(C)=O)C[C@H](OC(=O)CCC)[C@@]1(O)[C@H]2OC(=O)[C@@]1(C)O`, for which the inhibition was -1.82% (inactive).

`Oc1ccc2c3c1O[C@H]1c4oc5ccccc5c4C[C@@]4(O)C(C2)N(CC2CC2)CCC314` (stereo partly drawn): the inhibition was 3.38% (inactive).

In the case of `CN1C2CCC1CC(OC(c1ccccc1)c1ccc(Cl)cc1)C2` (stereo not drawn), the inhibition is 11.8% (inactive).

For the compound `Nc1ccc(CCN2CCN(c3cccc(C(F)(F)F)c3)CC2)cc1`, the inhibition is 40.5% (inactive).

Take `O=C1CCCN1CC#CCN1CCCC1`: the inhibition was 7.02% (inactive).

As to `Clc1cnc(Oc2ccc(Oc3ncc(Cl)cc3Cl)cc2)c(Cl)c1`, the inhibition was 2.67% (inactive).

In the case of `COc1ccc2c(c1OC)C(=O)O[C@H]2[C@@H]1c2cc3c(cc2CCN1C)OCO3`, the inhibition is -6.11% (inactive).
